# Out of some 5,500 compounds screened, about 2,000 (36%) were called active. Inconclusive results (about 18%) are left out. The list shows a part of the results. Values without a mark were called inactive. No stated cut-off is given here; in the data, active means normalized growth mostly below about 0.91 (no sharp cut-off); inconclusive means no clear call, values can overlap the other calls; inactive means mostly above about 0.92.
# Test: chemical genetic growth profiling, strain panel (AID 1159580);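 further: tested at 20 µM; growth read once vehicle control cultures reached saturation at 30 °C; 1 = growth at the plate median or of vehicle wells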
# Conditions: S. cerevisiae deletion strains, growth OD
smiles,measurement,setting,value
CN(C)CCOc1ccc(/C(=C(/CCCl)c2ccccc2)c2ccccc2)cc1,normalized growth,"locus YAL021C, strain ccr4, stronger effect = lower value",0.0628 (active)
same,normalized growth,"locus YAL026C, strain drs2, stronger effect = lower value",0.0599 (active)
same,normalized growth,"locus YAL030W, strain snc1, stronger effect = lower value",0.0605 (active)
same,normalized growth,"locus YBL061C, strain skt5, stronger effect = lower value",0.0647 (active)
same,normalized growth,"locus YBR009C, strain hhf1, stronger effect = lower value",0.0629 (active)
same,normalized growth,"locus YBR023C, strain chs3, stronger effect = lower value",0.0684 (active)
same,normalized growth,"locus YBR171W, strain sec66, stronger effect = lower value",0.1 (active)
same,normalized growth,"locus YBR231C, strain swc5, stronger effect = lower value",0.0672 (active)
same,normalized growth,"locus YBR279W, strain paf1, stronger effect = lower value",0.0678 (active)
same,normalized growth,"locus YCL011C, strain gbp2, stronger effect = lower value",0.0647 (active)
same,normalized growth,"locus YCL016C, strain dcc1, stronger effect = lower value",0.0711 (active)
same,normalized growth,"locus YCL061C, strain MRC1, stronger effect = lower value",0.107 (active)
same,normalized growth,"locus YCL069W, strain vba3, stronger effect = lower value",0.071 (active)
same,normalized growth,"locus YCR088W, strain abp1, stronger effect = lower value",0.0709 (active)
same,normalized growth,"locus YDL005C, strain med2, stronger effect = lower value",0.0725 (active)
same,normalized growth,"locus YDL040C, strain nat1, stronger effect = lower value",0.0985 (active)
same,normalized growth,"locus YDR001C, strain nth1, stronger effect = lower value",0.0873 (active)
same,normalized growth,"locus YDR069C, strain doa4, stronger effect = lower value",0.0653 (active)
same,normalized growth,"locus YDR137W, strain rgp1, stronger effect = lower value",0.0958 (active)
same,normalized growth,"locus YDR159W, strain sac3, stronger effect = lower value",0.0868 (active)
same,normalized growth,"locus YDR195W, strain ref2",0.126 (active)
same,normalized growth,"locus YDR297W, strain sur2, stronger effect = lower value",0.0624 (active)
same,normalized growth,"locus YDR334W, strain swr1, stronger effect = lower value",0.0691 (active)
same,normalized growth,"locus YDR335W, strain msn5, stronger effect = lower value",0.0647 (active)
same,normalized growth,"locus YDR392W, strain spt3, stronger effect = lower value",0.0935 (active)
same,normalized growth,"locus YEL003W, strain gim4, stronger effect = lower value",0.0736 (active)
same,normalized growth,"locus YEL037C, strain rad23, stronger effect = lower value",0.0691 (active)
same,normalized growth,"locus YEL061C, strain CIN8 (second series), stronger effect = lower value",0.0848 (active)
same,normalized growth,"locus YER015W, strain faa2, stronger effect = lower value",0.0621 (active)
same,normalized growth,"locus YER016W, strain bim1, stronger effect = lower value",0.0811 (active)
same,normalized growth,"locus YER111C, strain swi4, stronger effect = lower value",0.0861 (active)
same,normalized growth,"locus YER155C, strain BEM2 (second series), stronger effect = lower value",0.107 (active)
same,normalized growth,"locus YFR010W, strain ubp6, stronger effect = lower value",0.069 (active)
same,normalized growth,"locus YGL167C, strain pmr1, stronger effect = lower value",0.0724 (active)
same,normalized growth,"locus YGL173C, strain kem1, stronger effect = lower value",0.0697 (active)
same,normalized growth,"locus YGL227W, strain vid30, stronger effect = lower value",0.0851 (active)
same,normalized growth,"locus YGL240W, strain doc1, stronger effect = lower value",0.0984 (active)
same,normalized growth,"locus YGL253W, strain hxk2, stronger effect = lower value",0.0578 (active)
same,normalized growth,"locus YHR013C, strain ard1, stronger effect = lower value",0.111 (active)
same,normalized growth,"locus YHR027C, strain rpn1, stronger effect = lower value",0.063 (active)
same,normalized growth,"locus YHR030C, strain SLT2, stronger effect = lower value",0.711 (active)
same,normalized growth,"locus YHR079C, strain IRE1, stronger effect = lower value",0.837 (active)
same,normalized growth,"locus YHR142W, strain chs7, stronger effect = lower value",0.0764 (active)
same,normalized growth,"locus YJL092W, strain hpr5, stronger effect = lower value",0.0832 (active)
same,normalized growth,"locus YJL095W, strain BCK1 (second series), stronger effect = lower value",0.0582 (active)
same,normalized growth,"locus YJL095W, strain BCK1, stronger effect = lower value",0.648 (active)
same,normalized growth,"locus YJL115W, strain asf1, stronger effect = lower value",0.118 (active)
same,normalized growth,"locus YJL129C, strain trk1, stronger effect = lower value",0.0917 (active)
same,normalized growth,"locus YJL154C, strain vps35, stronger effect = lower value",0.0755 (active)
same,normalized growth,"locus YJL164C, strain tpk1, stronger effect = lower value",0.0629 (active)
same,normalized growth,"locus YJL166W, strain qcr8, stronger effect = lower value",0.0637 (active)
same,normalized growth,"locus YJL187C, strain SWE1, stronger effect = lower value",0.0638 (active)
same,normalized growth,"locus YJR066W, strain TOR1, stronger effect = lower value",0.819 (active)
same,normalized growth,"locus YKL160W, strain elf1, stronger effect = lower value",0.079 (active)
same,normalized growth,"locus YKR026C, strain gcn3, stronger effect = lower value",0.106 (active)
same,normalized growth,"locus YKR091W, strain srl3, stronger effect = lower value",0.0783 (active)
same,normalized growth,"locus YLL001W, strain dnm1, stronger effect = lower value",0.0676 (active)
same,normalized growth,"locus YLL026W, stronger effect = lower value",0.0624 (active)
same,normalized growth,"locus YLL041C, strain sdh2, stronger effect = lower value",0.0691 (active)
same,normalized growth,"locus YLR027C, strain aat2, stronger effect = lower value",0.0598 (active)
same,normalized growth,"locus YLR113W, strain HOG1, stronger effect = lower value",0.791 (active)
same,normalized growth,"locus YLR221C, strain rsa3, stronger effect = lower value",0.0691 (active)
same,normalized growth,"locus YLR258W, strain gsy2, stronger effect = lower value",0.0661 (active)
same,normalized growth,"locus YLR262C, strain YPT6 (second series), stronger effect = lower value",0.0861 (active)
same,normalized growth,"locus YLR320W, strain mms22, stronger effect = lower value",0.0789 (active)
same,normalized growth,"locus YLR342W, strain FKS1, stronger effect = lower value",0.0712 (active)
same,normalized growth,"locus YLR357W, strain rsc2, stronger effect = lower value",0.148 (active)
same,normalized growth,"locus YLR370C, strain arc18, stronger effect = lower value",0.0617 (active)
same,normalized growth,"locus YLR384C, strain iki3, stronger effect = lower value",0.078 (active)
same,normalized growth,"locus YML120C, strain ndi1, stronger effect = lower value",0.0751 (active)
same,normalized growth,"locus YMR058W, strain fet3, stronger effect = lower value",0.064 (active)
same,normalized growth,"locus YMR125W, strain sto1, stronger effect = lower value",0.0872 (active)
same,normalized growth,"locus YMR129W, stronger effect = lower value",0.0788 (active)
same,normalized growth,"locus YMR205C, strain PFK2, stronger effect = lower value",0.0858 (active)
same,normalized growth,"locus YMR231W, strain pep5, stronger effect = lower value",0.0638 (active)
same,normalized growth,"locus YNL071W, strain lat1, stronger effect = lower value",0.0628 (active)
same,normalized growth,"locus YNL183C, strain NPR1, stronger effect = lower value",0.85
same,normalized growth,"locus YNL209W, strain ssb2, stronger effect = lower value",0.0599 (active)
same,normalized growth,"locus YNL248C, strain rpa49, stronger effect = lower value",0.166 (active)
same,normalized growth,"locus YNL322C, strain KRE1 (second series), stronger effect = lower value",0.433 (active)
same,normalized growth,"locus YNR049C, strain mso1, stronger effect = lower value",0.0725 (active)
same,normalized growth,"locus YOR001W, strain rrp6, stronger effect = lower value",0.0831 (active)
same,normalized growth,"locus YOR070C, strain gyp1, stronger effect = lower value",0.0593 (active)
same,normalized growth,"locus YOR080W, strain dia2, stronger effect = lower value",0.0814 (active)
same,normalized growth,"locus YOR083W, strain WHI5, stronger effect = lower value",0.0673 (active)
same,normalized growth,"locus YOR106W, strain vam3, stronger effect = lower value",0.117 (active)
same,normalized growth,"locus YOR231W, strain MKK1, stronger effect = lower value",0.791 (active)
same,normalized growth,"locus YOR265W, strain rbl2, stronger effect = lower value",0.0684 (active)
same,normalized growth,"locus YOR270C, strain vph1, stronger effect = lower value",0.0918 (active)
same,normalized growth,"locus YOR290C, strain snf2, stronger effect = lower value",0.0929 (active)
same,normalized growth,"locus YPL051W, strain arl3, stronger effect = lower value",0.0673 (active)
same,normalized growth,"locus YPL078C, strain atp4, stronger effect = lower value",0.0865 (active)
same,normalized growth,"locus YPL106C, strain sse1, stronger effect = lower value",0.1 (active)
same,normalized growth,"locus YPL240C, strain hsp82, stronger effect = lower value",0.0664 (active)
same,normalized growth,"locus YPL256C, strain CLN2, stronger effect = lower value",0.835
CN(CCOc1ccc(C[C@H](Nc2ccccc2C(=O)c2ccccc2)C(=O)O)cc1)c1ccccn1,normalized growth,"locus YAL013W, strain DEP1, stronger effect = lower value",0.992
same,normalized growth,"locus YAL040C, strain CLN3, stronger effect = lower value",1.09
same,normalized growth,"locus YCL061C, strain MRC1 (second series), stronger effect = lower value",0.999
same,normalized growth,"locus YDR363W, strain ESC2, stronger effect = lower value",0.994
same,normalized growth,"locus YER002W, strain NOP16, stronger effect = lower value",1
same,normalized growth,"locus YGR078C, strain PAC10, stronger effect = lower value",1.02
same,normalized growth,"locus YMR263W, strain SAP30, stronger effect = lower value",1
same,normalized growth,"locus YMR307W, strain GAS1, stronger effect = lower value",0.996
same,normalized growth,"locus YNL175C, strain NOP13, stronger effect = lower value",1
same,normalized growth,"locus YNL197C, strain WHI3, stronger effect = lower value",0.994
same,normalized growth,"locus YNL224C, strain SQS1, stronger effect = lower value",0.992
same,normalized growth,"locus YOR083W, strain WHI5 (second series), stronger effect = lower value",1.1
same,normalized growth,"locus YPL055C, strain LGE1, stronger effect = lower value",1

# Source: PubChem BioAssay AID1159580 (chemical genetic matrix, 2015)
